Screening data from PubChem BioAssay.
Most compounds without a hit are left out; they make up all but 2.4% or so of the library.
Pol kappa inh-1 – qHTS for Inhibitors of Polymerase Kappa; purified Pol kappa, fluorescent DNA synthesis assay, 10 min; Potency, µM (highest dose often 107 µM), without a hit: at the highest dose activity, negative = inhibition, most hits filed as inhibitors; 400,000 compounds, 0.53% hits; AID 588579, 2011; also: potency is read from the fitted curve at half-maximal effect; % is scaled to controls: 0 for no effect and ±100 for the full control effect
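Enzyme at 10 nM met test compounds for 15 min at room temperature. Substrate addition (50 nM final) began the reaction, which was monitored by fluorescence at 0 and 10 min.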
POLI inh – qHTS for Inhibitors of Polymerase Iota | DNA polymerase iota (Homo sapiens), Q9UNA4 | Pol iota fluorescent replication assay, 10 min | Potency, µM (titrated, usually from 115 µM), without a hit: at the highest dose activity, negative = inhibition, most hits filed as inhibitors | 390,000 compounds, 1% hits | AID 588590, 2011; also: potency is read from the fitted curve at half-maximal effect
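Pol iota at 10 nM preincubated 15 min with compounds at room temperature; reaction started with fluorescent substrate, 50 nM final. Fluorescence read kinetically at 0 and 10 min; buffer-only wells as negative control.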
FEN1 inh – qHTS Assay for the Inhibitors of Human Flap endonuclease 1 (FEN1); P39748; Recombinant FEN1 flap cleavage, fluorescence, 15 min; Potency, µM (top dose mostly 114 µM), inactives show top-dose activity change, negative = inhibition, most hits filed as inhibitors; 390,000 compounds, 0.35% hits; AID 588795, 2011; also: potency is read from the fitted curve at half-maximal effect; % is scaled to controls: 0 for no effect and ±100 for the full control effect; nearly all actives have a fitted effect of over 65% in size
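Potency values derive from four-parameter Hill fits of normalized qHTS data. The reaction used 10 nM FEN1 preincubated 15 min at room temperature with compound, then 50 nM DNA substrate, read at 0 and 15 min.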
Pol beta inh – qHTS Assay for Inhibitors of DNA Polymerase Beta; P06746; Pol beta primer extension/strand displacement, fluorescence kinetic; Potency, µM (top dose mostly 114 µM), without a hit: at the top dose activity change, negative = inhibition, hits mostly inhibitors; 340,000 compounds, 1.3% hits; also: potency is read from the fitted curve at half-maximal effect; % is scaled to controls: 0 for no effect and ±100 for the full control effect
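Kinetic readout of DNA synthesis with strand displacement by Pol beta. Compound and 10 nM enzyme sit 15 min at room temperature; 50 nM substrate starts the reaction, read immediately and at 10 min.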
Pol eta inh-1 – qHTS for Inhibitors of Polymerase Eta. Potency, µM (top dose mostly 114 µM), inactives show at the top dose activity change, negative = inhibition, actives largely listed as inhibitors. 390,000 compounds, 1.2% hits. DNA polymerase eta (Homo sapiens), Q9Y253. recombinant Pol eta, fluorescent DNA replication assay; also: potency is read from the fitted curve at half-maximal effect; % is scaled to controls: 0 for no effect and ±100 for the full control effect
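Pol eta at 10 nM preincubated with compounds 15 min at room temperature; reaction started with fluorescent substrate (50 nM final) and read kinetically at 0 and 10 min.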
WRN inhibitor – qHTS for Inhibitors of WRN Helicase. WRN helicase unwinding, fluorescent forked duplex, kinetic. Bifunctional 3'-5' exonuclease/ATP-dependent helicase WRN (Homo sapiens), Q14191. AID 651768, 2012. 360,000 compounds, 0.46% hits. Potency, µM (series often up to 114 µM), without a hit: at the highest dose activity change, negative = inhibition, most hits filed as inhibitors; also: potency is read from the fitted curve at half-maximal effect; % is scaled to controls: 0 for no effect and ±100 for the full control effect; nearly all actives have a fitted effect of over 55% in size
Target sequence (Q14191 whole entry, looked up): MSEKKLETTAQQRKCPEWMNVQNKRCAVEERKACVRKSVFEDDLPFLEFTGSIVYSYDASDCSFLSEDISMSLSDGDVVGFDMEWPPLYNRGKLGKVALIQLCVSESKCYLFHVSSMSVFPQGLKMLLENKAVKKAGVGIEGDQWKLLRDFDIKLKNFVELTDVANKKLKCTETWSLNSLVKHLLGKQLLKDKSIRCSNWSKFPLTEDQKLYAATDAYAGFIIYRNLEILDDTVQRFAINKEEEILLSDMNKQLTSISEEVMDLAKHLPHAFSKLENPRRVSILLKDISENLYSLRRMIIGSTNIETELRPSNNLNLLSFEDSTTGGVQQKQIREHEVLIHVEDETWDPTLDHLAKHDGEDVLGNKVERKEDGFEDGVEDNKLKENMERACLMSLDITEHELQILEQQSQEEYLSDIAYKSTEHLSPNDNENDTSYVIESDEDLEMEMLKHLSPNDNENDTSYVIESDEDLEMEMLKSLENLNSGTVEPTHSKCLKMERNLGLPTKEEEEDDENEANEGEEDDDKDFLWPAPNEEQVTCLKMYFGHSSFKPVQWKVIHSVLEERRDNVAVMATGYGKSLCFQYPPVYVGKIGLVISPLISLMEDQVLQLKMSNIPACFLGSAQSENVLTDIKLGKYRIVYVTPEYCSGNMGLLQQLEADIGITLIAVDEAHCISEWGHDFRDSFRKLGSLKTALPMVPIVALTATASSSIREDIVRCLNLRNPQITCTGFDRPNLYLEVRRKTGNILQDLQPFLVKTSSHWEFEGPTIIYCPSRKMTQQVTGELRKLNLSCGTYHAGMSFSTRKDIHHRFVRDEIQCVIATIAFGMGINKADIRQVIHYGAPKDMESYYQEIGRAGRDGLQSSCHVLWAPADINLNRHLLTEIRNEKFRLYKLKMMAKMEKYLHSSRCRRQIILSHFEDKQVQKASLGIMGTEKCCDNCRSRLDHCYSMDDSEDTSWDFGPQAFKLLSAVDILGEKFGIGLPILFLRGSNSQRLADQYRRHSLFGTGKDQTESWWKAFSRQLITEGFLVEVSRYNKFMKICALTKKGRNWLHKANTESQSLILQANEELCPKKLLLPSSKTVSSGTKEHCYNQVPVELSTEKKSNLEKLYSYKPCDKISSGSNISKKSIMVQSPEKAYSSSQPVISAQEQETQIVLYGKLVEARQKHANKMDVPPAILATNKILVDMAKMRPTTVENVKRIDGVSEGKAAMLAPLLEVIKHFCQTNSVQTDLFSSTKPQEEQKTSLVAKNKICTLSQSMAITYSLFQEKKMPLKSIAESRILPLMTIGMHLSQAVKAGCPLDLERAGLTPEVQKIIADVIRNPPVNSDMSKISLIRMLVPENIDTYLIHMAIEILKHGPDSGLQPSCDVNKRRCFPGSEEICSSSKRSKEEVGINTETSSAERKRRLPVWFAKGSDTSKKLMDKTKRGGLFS
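Enzyme (20 nM final) and test compound sit together 15 min at room temperature before substrate addition. Substrate is a single-forked duplex oligonucleotide (100 nM) labelled with fluorophore and quencher, with 2 mM ATP; helicase unwinding raises red fluorescence, read kinetically.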
GALK inh confirm – Confirmation Assay for Inhibitors of Human Galactokinase (GALK); shares compounds with Pol eta inh-1; purified GALK, Kinase-Glo ATP depletion luminescence; Potency, µM (highest dose often 115 µM), for inactives: at the top dose activity, negative = inhibition, hits mostly inhibitors; 150 compounds, 70% hits; AID 2015, 2009
GALK redox cs – Confirmatory Assay for Inhibitors of Human Galactokinase (GALK): Phenol-HRP redox assay counterscreen | shares compounds with Pol eta inh-1 | Phenol red-HRP H2O2 redox cycling, absorbance 600 nm | Potency, µM (top dose mostly 115 µM), for inactives: top-dose activity change, negative = H2O2 signal, most hits filed as inhibitors | 150 compounds, 40% hits
HEK293 viability – Secondary Assay for Inhibitors of Human Galactokinase (GALK): HEK-293 Cell Viability Assay; 170 compounds, 10% hits; shares compounds with Pol eta inh-1; Potency, µM (series often up to 46.1 µM), for the others: at the top dose activity change, negative = cytotoxicity, usual class: inhibitors; HEK-293 viability, ATP luminescence (CellTiter-Glo), 24/48 h; also: potency is read from the fitted curve at half-maximal effect; % is scaled to controls: 0 for no effect and ±100 for the full control effect
Pol kappa inh-2 – qHTS for Inhibitors of Polymerase Kappa: Confirmatory Assay for Cherry-picked Compounds. shares compounds with Pol eta inh-1. purified Pol-kappa, fluorescent strand-displacement substrate. Potency, µM, most hits filed as inhibitors. 920 compounds, 76% hits. AID 720501, 2013; also: potency is read from the fitted curve at half-maximal effect
Pol eta inh-2 – qHTS for Inhibitors of Polymerase Eta: Confirmatory Assay for Cherry-picked Compounds | shares compounds with Pol eta inh-1 | AID 720502, 2013 | Pol eta primer extension, TAMRA/BHQ fluorescence, 10 min | 2,600 compounds, 64% hits | Potency, µM, hits mostly inhibitors; also: potency is read from the fitted curve at half-maximal effect
Active calls of the source: *; ? = inconclusive; . = no result given; [ ] = remark or other dose. Calls follow the shape of the dose curve; as a rule, active = well fitted curve in the direction sought with a large enough effect; inconclusive = small, poorly fitted or top-dose-only effect, or another doubt; inactive = no such curve, though single readings can be large; an effect the other way counts as inactive or inconclusive.

SMILES	Pol kappa inh-1	POLI inh	FEN1 inh	Pol beta inh	Pol eta inh-1	WRN inhibitor	Pol eta inh-2	others
Cc1cc(N2CCCCC2)nc2ccccc12	-6%	71%	0%	10%	-6%	-19%	.
O=C1C=C(c2ccc3cc[nH]c3c2)C[C@@H](c2ccc3c(c2)OCO3)C1	79µM*	14µM*	?	.	22µM*	?	76*
C#C[C@]1(OC(C)=O)CC[C@H]2[C@@H]3CCC4=C/C(=N/O)CC[C@@H]4[C@H]3CC[C@@]21CC	-4%[19.4 µM]	.	.	.	.	.	.
COC/C=C/C1=CC2=CC(=O)C(C)(OC(=O)C3CCCC3)C(=O)C2=CO1 (stereo not drawn)	50µM*	?	40µM*	40µM*	20µM*	79µM*	48*
CN(C(=S)NC(=O)c1ccc(F)cc1)C1CCCCC1	-1%	-6%	20%	-21%	-1%	7%	.
Cc1ccc2ccccc2[n+]1CCCCI	?	62%	-8%	.	.	.	.
CC(C)(C)n1ncc2c(=O)n(Cc3ccccc3C(F)(F)F)cnc21	8%	29%	10%	.	.	.	.
CCOC(=O)C1=C(C)OC2(O)c3ccccc3C(=O)C12O (stereo not drawn)	-5%	1.6µM*	7%	-29%	40µM*	25%	.	GALK inh confirm=27µM*;GALK redox cs=19µM*;HEK293 viability=9%
CC(C)(C)C(=O)Nc1ccc2c(c1)C(=O)C(=O)c1ccccc1-2	4%	1.4µM*	?	.	.	.	.	HEK293 viability=5.6µM*
O=C1CC(c2cccs2)Sc2nc3ccccc3n21 (stereo not drawn)	2%	-10%	-4%	-27%	-6%	-2%[57.1 µM]	.
CCn1c(=O)c(-c2cc(=O)[nH][nH]2)c(O)c2ccccc21	-17%	2%	1%	-11%	-8%	-7%	.
O=C(OCCF)N1CCN(/[N+]([O-])=N/Oc2ccc([N+](=O)[O-])cc2[N+](=O)[O-])CC1	-6%	-13%	?	.	.	.	.
CC(=O)Nc1ccc(NC(=S)NC(=O)/C=C/c2ccco2)cc1	45µM*	?	50µM*	-3%	28µM*	?	60*
CC(=O)c1sc2nc(CSc3nncn3C)[nH]c(=O)c2c1C	-19%	?	-6%	-27%	-7%	-23%	.
O=C(NCCc1ccc(Cl)cc1)C1CCN(S(=O)(=O)c2ccc3[nH]ccc3c2)CC1	-7%[60.1 µM]	6%	11%	1%	-10%	.	.
Cc1ccc(-c2cc(C(=O)Nc3cccnc3)c3ccccc3n2)o1	-15%[60.1 µM]	?	-22%	?	45µM*	?	?
O=C(CSc1nc2ccsc2c(=O)n1NC(=O)c1ccccc1)NCc1ccco1	79µM*	50µM*	-3%	?	45µM*	?	?
Cc1ccc2oc(-c3ccccc3)cc(=O)c2c1	-9%[19.4 µM]	.	.	.	.	.	.
O=c1[nH]c(=S)[nH]c2n[nH]nc12	-14%	-6%	-22%	.	.	.	.
Cc1ccccc1NS(=O)(=O)c1ccc2[nH]cc(C(=O)N3CCCCC3)c(=O)c2c1	-11%[60.1 µM]	?	-9%	?	45µM*	.	76*
COc1cc2oc(=O)c(CC(=O)NCCc3ccccc3)c(C)c2cc1Cl	4%	26%	23%	1%	-15%	.	.
O=C1C=C(N(CCO)Cc2ccccc2)c2ccccc2C1=O	-13%	4.5µM*	-18%	-17%	20µM*	-5%	.	GALK inh confirm=12µM*;GALK redox cs=6µM*;HEK293 viability=-2%
CC(C)(C)NC(=O)COC(=O)c1cc(F)c(F)cc1Cl	-7%	19%	-3%	1%	-4%	-2%	.
Cc1cc(C)cc(C(=O)N/N=C/c2ccoc2)c1	-4%	?	6%	45%	-16%	-5%	.
CCOc1c(Cl)cc(C(=O)N(Cc2ccc(N(C)C)cc2)Cc2ccco2)cc1Cl	10%	17%	-3%	22%	.	.	.
SMILES	Pol kappa inh-1	POLI inh	FEN1 inh	Pol beta inh	Pol eta inh-1	WRN inhibitor	Pol eta inh-2	others
COc1ccc(C(=O)N2CCCc3ccccc32)cc1Br	-2%	109%	-18%	20%	-19%	6%	.
CCCN(CCC)c1ccc(/C=C/c2ccnc3ccccc23)cc1	-1%	24%	-1%	.	.	.	.
Cc1ccc(C)c(/C=C(\C(=O)O)c2ccc(S(=O)(=O)N3CCCCC3)s2)c1	?	?	12%	22µM*	50µM*	-12%[11.6 µM]	?
Cc1coc2c(C)c3oc(=O)c(CCC(=O)NCCc4ccccc4)c(C)c3cc12	-3%	2%	14%	-3%	7%	.	.
COc1cccc(NC(=O)Cn2cc(C(=O)c3ccc(F)cc3)c(=O)c3cc(OC)ccc32)c1	6%	25%	4%	40%	-4%	.	.
Cc1cccc(-n2c(C)cc(C(=O)C(=O)Nc3nncs3)c2C)c1	-5%	46%	17%	-1%	50µM*	.	?	Pol kappa inh-2=?
COc1ccccc1/C=C1\S/C(=N/NC(=O)c2cccc(Br)c2)NC1=O	-22%	6%	-21%	-27%	40µM*	?	?
O=C(O)c1c2c(nc3ccc(S(=O)(=O)N4CCC(C(=O)NC5CCCCCC5)CC4)cc13)CCCC2	79µM*	?	-8%	40µM*	20µM*	-8%[11.6 µM]	?
